# Reference: PMC7862700, “An all-to-all approach to the identification of sequence-specific readers for epigenetic DNA modifications on cytosine”
# How the values were obtained:
# Assay in all cases: DAPPL (digital affinity profiling via proximity ligation, sequencing); 10 mM Tris-HCl pH 7.5, 50 mM NaCl, 1 mM DTT, 4% glycerol, room temperature, 30 min; GST-TFs on glutathione beads, 16-mer random dsDNA library, 0.1% formaldehyde crosslink after washing; high values mean tight binding
# [1] = molecular target: T1, FEV (Homo sapiens, UniProt Q99581 1-238); details: protein: recombinant; tags: N-terminal GST; dsDNA, one strand shown
# T1 sequence: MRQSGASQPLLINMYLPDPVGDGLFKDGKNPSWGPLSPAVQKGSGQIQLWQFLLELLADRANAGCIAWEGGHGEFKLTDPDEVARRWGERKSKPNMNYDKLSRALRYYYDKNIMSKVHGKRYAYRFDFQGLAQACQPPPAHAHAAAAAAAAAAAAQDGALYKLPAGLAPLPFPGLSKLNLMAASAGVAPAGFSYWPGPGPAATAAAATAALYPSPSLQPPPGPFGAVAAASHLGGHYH
# In short: (§1)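 Each value of binding signal is a hexamer's read frequency for a factor divided by the same hexamer's frequency in the tag-only sample. Barcoded, bead-captured GST fusions of human transcription factors made in yeast were pooled with that sample and incubated with 200 nmole of a random double-stranded 16-mer DNA library in Tris/NaCl/DTT/glycerol buffer at room temperature for 30 min. Washing, 0.1% formaldehyde crosslinking, proximity ligation, PCR and Illumina NextSeq500 sequencing followed.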
# [2] = molecular target: ETV5 (Homo sapiens, UniProt P41161 1-510); details: protein: recombinant; tags: N-terminal GST; dsDNA, one strand shown
# Sequence of ETV5 (P41161 whole entry): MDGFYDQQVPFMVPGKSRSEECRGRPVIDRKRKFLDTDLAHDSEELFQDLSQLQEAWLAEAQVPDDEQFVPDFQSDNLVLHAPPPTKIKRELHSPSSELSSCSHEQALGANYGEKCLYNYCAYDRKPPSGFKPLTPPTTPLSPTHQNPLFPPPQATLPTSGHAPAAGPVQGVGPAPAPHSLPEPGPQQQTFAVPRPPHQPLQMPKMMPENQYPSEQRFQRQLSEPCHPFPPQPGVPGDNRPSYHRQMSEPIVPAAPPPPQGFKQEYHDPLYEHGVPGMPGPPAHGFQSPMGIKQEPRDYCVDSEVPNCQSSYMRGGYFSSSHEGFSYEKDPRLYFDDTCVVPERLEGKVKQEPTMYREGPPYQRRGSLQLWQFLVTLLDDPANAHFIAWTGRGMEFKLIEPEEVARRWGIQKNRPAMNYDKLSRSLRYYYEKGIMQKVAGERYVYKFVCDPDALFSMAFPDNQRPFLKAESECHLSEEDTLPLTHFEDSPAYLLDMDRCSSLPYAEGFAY
# In short: as §1
# [3] = molecular target: HSF1 (Homo sapiens, UniProt Q00613 1-529); details: protein: recombinant; tags: N-terminal GST; chain copies: 3; dsDNA, one strand shown
# Sequence of HSF1 (Q00613 whole entry): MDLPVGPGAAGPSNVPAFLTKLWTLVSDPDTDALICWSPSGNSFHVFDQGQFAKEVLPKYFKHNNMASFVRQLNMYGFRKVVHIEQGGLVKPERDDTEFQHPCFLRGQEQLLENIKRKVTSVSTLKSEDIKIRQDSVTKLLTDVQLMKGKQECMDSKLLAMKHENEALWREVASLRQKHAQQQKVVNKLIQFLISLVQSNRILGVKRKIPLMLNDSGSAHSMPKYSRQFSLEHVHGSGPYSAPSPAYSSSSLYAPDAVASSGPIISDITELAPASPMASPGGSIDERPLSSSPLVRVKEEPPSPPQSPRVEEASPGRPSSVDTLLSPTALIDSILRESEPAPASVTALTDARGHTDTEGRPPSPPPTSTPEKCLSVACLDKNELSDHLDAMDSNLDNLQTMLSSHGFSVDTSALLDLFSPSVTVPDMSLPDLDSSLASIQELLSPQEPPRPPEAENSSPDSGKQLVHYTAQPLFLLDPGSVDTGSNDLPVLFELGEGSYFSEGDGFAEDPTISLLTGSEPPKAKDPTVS
# In short: as §1
# [4] = molecular target: T2, SPIC (Homo sapiens, UniProt Q8N5J4 1-248); details: protein: recombinant; tags: N-terminal GST; dsDNA, one strand shown
# T2 sequence: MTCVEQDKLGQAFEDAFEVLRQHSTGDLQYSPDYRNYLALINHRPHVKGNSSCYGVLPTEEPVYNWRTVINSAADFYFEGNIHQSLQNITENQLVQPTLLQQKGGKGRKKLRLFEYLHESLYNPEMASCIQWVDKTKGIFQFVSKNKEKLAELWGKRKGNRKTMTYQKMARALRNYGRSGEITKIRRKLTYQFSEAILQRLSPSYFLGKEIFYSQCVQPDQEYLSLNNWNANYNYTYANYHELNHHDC
# In short: as §1
# [5] = molecular target: ELF4 (Homo sapiens, UniProt Q99607 1-663); details: protein: recombinant; tags: N-terminal GST; dsDNA, one strand shown
# Sequence of ELF4 (Q99607 whole entry): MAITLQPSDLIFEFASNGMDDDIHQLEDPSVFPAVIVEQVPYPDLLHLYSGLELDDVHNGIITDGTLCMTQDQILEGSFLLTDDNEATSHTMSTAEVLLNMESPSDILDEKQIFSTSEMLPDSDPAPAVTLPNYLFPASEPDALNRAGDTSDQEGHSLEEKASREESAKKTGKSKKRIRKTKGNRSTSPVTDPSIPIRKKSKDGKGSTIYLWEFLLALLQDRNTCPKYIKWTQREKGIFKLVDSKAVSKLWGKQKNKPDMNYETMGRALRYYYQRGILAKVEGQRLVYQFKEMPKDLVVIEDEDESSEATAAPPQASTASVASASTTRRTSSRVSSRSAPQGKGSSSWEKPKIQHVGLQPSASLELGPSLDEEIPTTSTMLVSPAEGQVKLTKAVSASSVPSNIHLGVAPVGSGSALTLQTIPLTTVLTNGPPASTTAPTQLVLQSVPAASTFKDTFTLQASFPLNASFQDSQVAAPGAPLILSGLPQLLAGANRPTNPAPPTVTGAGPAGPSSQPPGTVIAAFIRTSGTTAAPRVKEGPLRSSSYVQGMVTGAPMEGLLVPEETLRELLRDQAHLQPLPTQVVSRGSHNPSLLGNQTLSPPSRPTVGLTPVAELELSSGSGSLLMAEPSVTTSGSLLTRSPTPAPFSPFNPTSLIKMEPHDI
# In short: as §1
# [6] = molecular target: T3, ELK4 (Homo sapiens, UniProt P28324-2 1-405); details: protein: recombinant; tags: N-terminal GST; dsDNA, one strand shown
# T3 sequence: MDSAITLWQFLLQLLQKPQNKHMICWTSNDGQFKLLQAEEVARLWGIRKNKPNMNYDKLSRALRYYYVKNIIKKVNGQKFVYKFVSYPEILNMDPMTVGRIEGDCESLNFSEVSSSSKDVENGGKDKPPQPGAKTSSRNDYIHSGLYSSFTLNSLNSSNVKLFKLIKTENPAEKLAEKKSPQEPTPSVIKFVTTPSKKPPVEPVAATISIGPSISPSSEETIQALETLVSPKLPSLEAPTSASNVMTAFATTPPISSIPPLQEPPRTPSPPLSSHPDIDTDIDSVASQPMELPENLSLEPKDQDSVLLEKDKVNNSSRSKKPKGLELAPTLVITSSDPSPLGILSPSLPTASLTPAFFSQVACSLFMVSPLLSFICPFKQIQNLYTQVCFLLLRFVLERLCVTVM
# In short: as §1
# [7] = molecular target: T4, ETV2 (Homo sapiens, UniProt O00321 1-342); details: protein: recombinant; tags: N-terminal GST; dsDNA, one strand shown
# T4 sequence: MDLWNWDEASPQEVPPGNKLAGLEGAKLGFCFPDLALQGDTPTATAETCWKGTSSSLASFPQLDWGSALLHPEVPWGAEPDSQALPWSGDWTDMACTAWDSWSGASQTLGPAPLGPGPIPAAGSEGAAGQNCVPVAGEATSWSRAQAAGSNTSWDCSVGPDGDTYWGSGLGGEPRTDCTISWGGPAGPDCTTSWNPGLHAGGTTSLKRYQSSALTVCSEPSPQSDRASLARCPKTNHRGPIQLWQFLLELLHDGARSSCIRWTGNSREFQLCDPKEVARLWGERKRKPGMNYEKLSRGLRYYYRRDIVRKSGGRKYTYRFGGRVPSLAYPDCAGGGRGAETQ
# In short: as §1
# [8] = molecular target: T5, ELF3 (Homo sapiens, UniProt P78545 1-371); details: protein: recombinant; tags: N-terminal GST; dsDNA, one strand shown
# T5 sequence: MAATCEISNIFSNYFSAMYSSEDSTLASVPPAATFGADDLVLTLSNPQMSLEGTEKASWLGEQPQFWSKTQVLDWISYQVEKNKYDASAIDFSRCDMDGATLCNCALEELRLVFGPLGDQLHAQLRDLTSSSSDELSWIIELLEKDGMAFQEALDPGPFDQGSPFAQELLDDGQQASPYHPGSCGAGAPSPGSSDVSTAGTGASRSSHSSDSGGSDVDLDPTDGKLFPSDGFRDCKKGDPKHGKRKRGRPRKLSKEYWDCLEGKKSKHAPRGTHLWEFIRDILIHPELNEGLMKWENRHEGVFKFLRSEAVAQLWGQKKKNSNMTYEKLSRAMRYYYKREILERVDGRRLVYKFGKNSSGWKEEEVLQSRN
# In short: as §1
# [9] = molecular target: CRX (Homo sapiens, UniProt O43186 1-299); details: protein: recombinant; tags: N-terminal GST; dsDNA, one strand shown
# Sequence of CRX (O43186 whole entry): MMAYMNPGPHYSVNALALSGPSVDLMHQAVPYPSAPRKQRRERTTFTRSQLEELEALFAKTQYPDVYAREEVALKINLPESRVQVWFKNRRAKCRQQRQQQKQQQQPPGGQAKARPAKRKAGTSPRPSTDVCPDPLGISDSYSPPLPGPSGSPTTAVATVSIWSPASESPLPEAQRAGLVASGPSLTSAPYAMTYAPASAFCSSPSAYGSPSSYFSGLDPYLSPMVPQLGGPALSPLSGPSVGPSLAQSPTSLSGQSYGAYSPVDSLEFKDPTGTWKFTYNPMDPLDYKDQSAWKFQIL
# In short: as §1
# [10] = molecular target: ETV1 (Homo sapiens, UniProt P50549 1-477); details: protein: recombinant; tags: N-terminal GST; dsDNA, one strand shown
# Sequence of ETV1 (P50549 whole entry): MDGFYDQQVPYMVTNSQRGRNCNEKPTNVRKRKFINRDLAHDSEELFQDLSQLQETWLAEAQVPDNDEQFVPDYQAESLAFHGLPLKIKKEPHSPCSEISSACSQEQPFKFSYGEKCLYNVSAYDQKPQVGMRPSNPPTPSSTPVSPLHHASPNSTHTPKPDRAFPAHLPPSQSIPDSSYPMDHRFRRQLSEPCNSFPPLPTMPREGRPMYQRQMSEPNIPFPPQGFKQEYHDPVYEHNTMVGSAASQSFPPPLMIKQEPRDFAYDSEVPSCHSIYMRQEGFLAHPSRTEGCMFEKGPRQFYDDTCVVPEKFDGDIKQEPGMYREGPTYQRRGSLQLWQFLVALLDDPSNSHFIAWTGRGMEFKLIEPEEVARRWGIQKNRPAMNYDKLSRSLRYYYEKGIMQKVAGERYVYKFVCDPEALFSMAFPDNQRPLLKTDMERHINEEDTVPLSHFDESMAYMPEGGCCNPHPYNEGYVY
# In short: as §1
# [11] = molecular target: T6, ERF (Homo sapiens, UniProt P50548 1-548); details: protein: recombinant; tags: N-terminal GST; dsDNA, one strand shown
# T6 sequence: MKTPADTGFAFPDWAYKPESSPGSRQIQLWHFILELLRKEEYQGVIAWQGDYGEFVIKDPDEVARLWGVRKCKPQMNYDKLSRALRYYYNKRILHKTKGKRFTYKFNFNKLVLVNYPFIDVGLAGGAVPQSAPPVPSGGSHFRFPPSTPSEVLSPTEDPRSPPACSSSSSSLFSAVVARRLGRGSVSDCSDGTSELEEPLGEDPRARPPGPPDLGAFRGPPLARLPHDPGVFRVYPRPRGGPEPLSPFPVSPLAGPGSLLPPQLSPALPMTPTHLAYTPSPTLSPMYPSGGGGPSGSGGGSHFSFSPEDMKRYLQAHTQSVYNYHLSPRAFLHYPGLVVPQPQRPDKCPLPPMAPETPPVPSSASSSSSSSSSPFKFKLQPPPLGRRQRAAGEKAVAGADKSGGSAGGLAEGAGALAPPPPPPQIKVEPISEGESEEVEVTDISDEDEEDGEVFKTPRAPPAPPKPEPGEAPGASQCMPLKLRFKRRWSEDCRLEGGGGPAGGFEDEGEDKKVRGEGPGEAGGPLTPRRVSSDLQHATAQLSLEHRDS
# In short: as §1
# [12] = molecular target: T7, ETV3L (Homo sapiens, UniProt Q6ZN32 1-361); details: protein: recombinant; tags: N-terminal GST; dsDNA, one strand shown
# T7 sequence: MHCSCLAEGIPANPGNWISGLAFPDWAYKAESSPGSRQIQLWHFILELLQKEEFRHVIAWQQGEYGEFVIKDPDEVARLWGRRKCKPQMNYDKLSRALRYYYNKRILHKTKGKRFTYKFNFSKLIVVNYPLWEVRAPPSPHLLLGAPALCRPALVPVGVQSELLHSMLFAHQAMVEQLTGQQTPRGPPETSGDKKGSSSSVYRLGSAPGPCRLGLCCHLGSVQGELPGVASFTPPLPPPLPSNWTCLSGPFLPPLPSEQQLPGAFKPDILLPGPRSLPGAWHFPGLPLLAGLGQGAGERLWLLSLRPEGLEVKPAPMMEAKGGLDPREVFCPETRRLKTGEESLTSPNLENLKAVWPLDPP
# In short: as §1
# [13] = molecular target: T8, ETS2 (Homo sapiens, UniProt P15036 1-469); details: protein: recombinant; tags: N-terminal GST; dsDNA, one strand shown
# T8 sequence: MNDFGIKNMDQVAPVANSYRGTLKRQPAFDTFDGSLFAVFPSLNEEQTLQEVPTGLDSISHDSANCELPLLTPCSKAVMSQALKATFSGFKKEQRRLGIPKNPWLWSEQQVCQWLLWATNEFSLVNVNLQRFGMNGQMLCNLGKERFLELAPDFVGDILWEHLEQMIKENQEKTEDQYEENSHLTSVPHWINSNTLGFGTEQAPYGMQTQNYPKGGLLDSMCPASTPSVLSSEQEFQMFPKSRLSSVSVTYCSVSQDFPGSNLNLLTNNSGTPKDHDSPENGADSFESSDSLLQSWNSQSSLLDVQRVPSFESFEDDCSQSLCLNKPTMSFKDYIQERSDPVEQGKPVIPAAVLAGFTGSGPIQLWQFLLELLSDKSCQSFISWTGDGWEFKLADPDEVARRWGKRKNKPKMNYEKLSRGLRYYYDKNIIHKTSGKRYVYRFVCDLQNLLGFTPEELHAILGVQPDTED
# In short: as §1
# [14] = molecular target: T9, SPDEF (Homo sapiens, UniProt O95238 1-335); details: protein: recombinant; tags: N-terminal GST; dsDNA, one strand shown
# T9 sequence: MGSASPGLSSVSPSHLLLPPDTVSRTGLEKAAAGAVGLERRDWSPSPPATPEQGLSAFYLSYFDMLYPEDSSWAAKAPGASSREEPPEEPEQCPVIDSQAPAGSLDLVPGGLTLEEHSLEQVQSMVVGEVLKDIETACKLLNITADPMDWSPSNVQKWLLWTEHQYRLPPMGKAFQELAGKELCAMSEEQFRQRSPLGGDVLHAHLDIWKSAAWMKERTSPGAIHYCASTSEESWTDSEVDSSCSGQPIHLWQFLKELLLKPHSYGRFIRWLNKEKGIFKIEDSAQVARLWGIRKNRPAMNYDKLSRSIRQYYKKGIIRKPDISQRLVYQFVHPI
# In short: as §1
# [15] = molecular target: T10, ETV7 (Homo sapiens, UniProt Q9Y603 1-341); details: protein: recombinant; tags: N-terminal GST; dsDNA, one strand shown
# T10 sequence: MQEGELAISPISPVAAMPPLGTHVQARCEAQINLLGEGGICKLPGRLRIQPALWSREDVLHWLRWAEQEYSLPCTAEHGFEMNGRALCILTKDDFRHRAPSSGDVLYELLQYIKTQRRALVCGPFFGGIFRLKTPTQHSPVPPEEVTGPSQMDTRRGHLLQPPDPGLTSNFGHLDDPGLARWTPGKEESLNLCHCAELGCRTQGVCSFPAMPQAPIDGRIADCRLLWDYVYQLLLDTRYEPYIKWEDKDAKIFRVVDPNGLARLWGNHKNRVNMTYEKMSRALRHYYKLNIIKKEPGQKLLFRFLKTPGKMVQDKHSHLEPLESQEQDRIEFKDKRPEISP
# In short: as §1
# [16] = molecular target: T11, ELF5 (Homo sapiens, UniProt Q9UKW6-2 1-255); details: protein: recombinant; tags: N-terminal GST; dsDNA, one strand shown
# T11 sequence: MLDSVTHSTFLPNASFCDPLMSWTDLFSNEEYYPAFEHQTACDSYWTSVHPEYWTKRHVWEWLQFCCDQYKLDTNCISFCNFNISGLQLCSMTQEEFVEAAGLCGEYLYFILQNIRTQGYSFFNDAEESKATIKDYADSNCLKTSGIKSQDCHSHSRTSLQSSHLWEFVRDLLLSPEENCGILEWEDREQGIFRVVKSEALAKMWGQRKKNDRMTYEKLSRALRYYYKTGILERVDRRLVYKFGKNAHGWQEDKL
# In short: as §1
# [17] = molecular target: T12, ETV3 (Homo sapiens, UniProt P41162-2 1-143); details: protein: recombinant; tags: N-terminal GST; dsDNA, one strand shown
# T12 sequence: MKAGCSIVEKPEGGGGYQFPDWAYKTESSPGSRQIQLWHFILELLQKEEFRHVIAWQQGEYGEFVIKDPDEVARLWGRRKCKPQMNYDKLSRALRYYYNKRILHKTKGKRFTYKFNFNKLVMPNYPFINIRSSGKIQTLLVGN
# In short: as §1
# [18] = molecular target: ETV6 (Homo sapiens, UniProt P41212 1-452); details: protein: recombinant; tags: N-terminal GST; dsDNA, one strand shown
# Sequence of ETV6 (P41212 whole entry): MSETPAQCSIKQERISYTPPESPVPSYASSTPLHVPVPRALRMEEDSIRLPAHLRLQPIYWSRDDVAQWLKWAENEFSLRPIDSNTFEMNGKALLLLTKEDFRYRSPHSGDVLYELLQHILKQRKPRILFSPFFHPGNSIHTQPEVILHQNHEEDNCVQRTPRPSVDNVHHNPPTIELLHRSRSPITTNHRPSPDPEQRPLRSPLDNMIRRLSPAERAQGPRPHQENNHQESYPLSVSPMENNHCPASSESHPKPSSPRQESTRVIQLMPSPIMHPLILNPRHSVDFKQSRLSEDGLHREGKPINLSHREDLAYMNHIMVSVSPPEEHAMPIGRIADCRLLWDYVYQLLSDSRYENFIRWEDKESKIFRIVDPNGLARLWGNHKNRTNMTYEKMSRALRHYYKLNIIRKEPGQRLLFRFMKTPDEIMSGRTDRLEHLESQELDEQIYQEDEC
# In short: as §1
sequence,measurement,setting,value
ACCTAC,binding signal,[1],"1.17 fold enrichment (6-mer frequency, TF over GST control)"
same,binding signal,[2],"1.13 fold enrichment (6-mer frequency, TF over GST control)"
same,binding signal,[3],"1.07 fold enrichment (6-mer frequency, TF over GST control)"
same,binding signal,[4],"1.13 fold enrichment (6-mer frequency, TF over GST control)"
same,binding signal,[5],"1.24 fold enrichment (6-mer frequency, TF over GST control)"
same,binding signal,[6],"1.22 fold enrichment (6-mer frequency, TF over GST control)"
same,binding signal,[7],"1.23 fold enrichment (6-mer frequency, TF over GST control)"
same,binding signal,[8],"1.29 fold enrichment (6-mer frequency, TF over GST control)"
same,binding signal,[9],"1.02 fold enrichment (6-mer frequency, TF over GST control)"
same,binding signal,[10],"1.23 fold enrichment (6-mer frequency, TF over GST control)"
same,binding signal,[11],"1.17 fold enrichment (6-mer frequency, TF over GST control)"
same,binding signal,[12],"1.26 fold enrichment (6-mer frequency, TF over GST control)"
same,binding signal,[13],"1.2 fold enrichment (6-mer frequency, TF over GST control)"
same,binding signal,[14],"1.17 fold enrichment (6-mer frequency, TF over GST control)"
same,binding signal,[15],"1.09 fold enrichment (6-mer frequency, TF over GST control)"
same,binding signal,[16],"1.29 fold enrichment (6-mer frequency, TF over GST control)"
same,binding signal,[17],"1.25 fold enrichment (6-mer frequency, TF over GST control)"
same,binding signal,[18],"1.32 fold enrichment (6-mer frequency, TF over GST control)"
